Measurements taken from PubChem BioAssay (EPA / NIEHS).
Inconclusive results are not listed. Active and inactive are the calls of the source. How the source made its calls, unless noted: active means hit-call score of the fitted dose curve at least 0.9, where 1 is the maximum; inactive means score below 0.9.

Tests used:
[1] = biological target: Transcriptional activator Myb (Homo sapiens) (UniProt P10242); experiment: ATG_Myb_CIS: Attagene CIS-FACTORIAL HepG2 Assay for human Myeloblastosis (Myb) Proto-Oncogene Transcription Factor (AID 2282986); settings: HepG2 Attagene CIS-FACTORIAL Myb reporter transcription; actives raise or lower the signal
Transcriptional activator Myb (Homo sapiens), sequence (P10242 whole entry, looked up): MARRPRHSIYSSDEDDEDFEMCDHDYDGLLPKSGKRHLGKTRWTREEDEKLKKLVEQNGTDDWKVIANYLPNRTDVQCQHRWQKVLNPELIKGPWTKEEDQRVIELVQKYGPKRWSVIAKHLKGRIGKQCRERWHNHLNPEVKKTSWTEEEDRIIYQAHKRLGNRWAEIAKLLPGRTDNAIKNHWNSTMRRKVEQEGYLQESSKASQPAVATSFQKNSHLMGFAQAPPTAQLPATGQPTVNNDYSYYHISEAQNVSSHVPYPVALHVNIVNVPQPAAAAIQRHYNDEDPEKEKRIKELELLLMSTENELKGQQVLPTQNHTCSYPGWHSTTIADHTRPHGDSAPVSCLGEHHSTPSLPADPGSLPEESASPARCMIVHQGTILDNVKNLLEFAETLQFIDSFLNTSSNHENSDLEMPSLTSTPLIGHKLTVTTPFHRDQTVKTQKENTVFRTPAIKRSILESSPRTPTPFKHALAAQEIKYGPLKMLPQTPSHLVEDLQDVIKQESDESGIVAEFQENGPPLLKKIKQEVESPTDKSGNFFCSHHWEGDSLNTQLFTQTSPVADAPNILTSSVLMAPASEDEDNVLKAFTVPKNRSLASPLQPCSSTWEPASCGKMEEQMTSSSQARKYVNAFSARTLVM
How it was run: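 Steps: transfect HepG2 with cis-regulated reporter units; dose with chemical for 24 h; isolate RNA, reverse-transcribe, PCR-amplify and FAM-label reporter sequences; digest with HpaI; resolve by capillary electrophoresis. Activity fitted in both directions relative to DMSO.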

[2] = biological target: Nuclear respiratory factor 1 (Homo sapiens) (UniProt Q16656); experiment: ATG_NRF1_CIS: Attagene CIS-FACTORIAL HepG2 Assay for human Nuclear Respiratory Factor 1 (NRF1) Orphan Gene (AID 2282987); settings: HepG2 NRF1 cis-element reporter, Attagene multiplex; actives raise or lower the signal
Nuclear respiratory factor 1 (Homo sapiens), sequence (Q16656 whole entry, looked up, the tested form may be a part): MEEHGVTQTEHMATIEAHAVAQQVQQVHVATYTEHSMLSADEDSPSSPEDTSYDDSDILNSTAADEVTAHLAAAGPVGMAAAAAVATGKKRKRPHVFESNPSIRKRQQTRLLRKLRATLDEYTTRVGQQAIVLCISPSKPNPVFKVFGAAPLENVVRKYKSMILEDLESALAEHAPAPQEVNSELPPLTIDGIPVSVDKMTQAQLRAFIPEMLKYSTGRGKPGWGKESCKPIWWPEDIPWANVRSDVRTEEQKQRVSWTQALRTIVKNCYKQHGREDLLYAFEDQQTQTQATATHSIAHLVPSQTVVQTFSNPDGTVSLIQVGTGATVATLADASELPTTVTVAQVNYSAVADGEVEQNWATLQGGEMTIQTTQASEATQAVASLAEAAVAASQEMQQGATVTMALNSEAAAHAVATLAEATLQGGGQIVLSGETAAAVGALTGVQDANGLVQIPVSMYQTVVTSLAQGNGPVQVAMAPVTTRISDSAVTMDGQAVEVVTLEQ
How it was run: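 Fluorescence intensity of labelled reporter cDNA fragments, resolved by capillary electrophoresis, served as readout for NRF1 cis-element activity. Transiently transfected HepG2 cells were dosed for 24 hours; activity in either direction was fitted against DMSO negative control.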

[3] = ATG_NFI_CIS: Attagene CIS-FACTORIAL HepG2 Assay for human Nuclear Factor I (NFI) (AID 2282989); settings: HepG2 cis-regulatory reporter, NFI response element transcription; actives raise or lower the signal
How it was run: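 HepG2, transient MRTU, 24 h exposure; RNA→cDNA→PCR→FAM label→HpaI→CE fluorescence. Bidirectional fit, DMSO = baseline.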

[4] = ATG_M_06_TRANS: Attagene TRANS-FACTORIAL HepG2 Assay for M06 Transcription Factor (Internal Marker) (AID 2282983; active means hit-call score of the fitted dose curve at least 0.9, where 1 is the maximum;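 further: reporter transcript level by RT-PCR then capillary electrophoresis fluorescence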); settings: HepG2 Attagene TRANS M06 internal marker reporter
How it was run: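 Measured by capillary electrophoresis of fluorescently labelled RT-PCR products, this endpoint reflects reporter mRNA in HepG2 cells harbouring exogenous NR-GAL4 reporter constructs after 24 h exposure, with DMSO as baseline.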

[5] = ATG_M_32_TRANS: Attagene TRANS-FACTORIAL HepG2 Assay for M32 Transcription Factor (Internal Marker) (AID 2282984; active means hit-call score of the fitted dose curve at least 0.9, where 1 is the maximum;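 further: transcript level of a background control reporter unit measured by RT-PCR and capillary electrophoresis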); settings: HepG2 Attagene TRANS M32 internal marker reporter
How it was run: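 Capillary electrophoresis of 6-FAM-labelled reporter fragments gives the signal; data fitted for gain over DMSO negative control. Source: HepG2 cells bearing transient multiple reporter transcription units, 24 h exposure.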

[6] = biological target: Nuclear receptor subfamily 4 group A member 2 (Homo sapiens) (UniProt P43354); experiment: ATG_NURR1_TRANS: Attagene TRANS-FACTORIAL HepG2 Assay for human Nuclear Receptor Related Protein 1 (NURR1) (AID 2282985; active means hit-call score of the fitted dose curve at least 0.9, where 1 is the maximum); settings: HepG2 Attagene TRANS reporter, mRNA readout
Nuclear receptor subfamily 4 group A member 2 (Homo sapiens), sequence (P43354 whole entry, looked up): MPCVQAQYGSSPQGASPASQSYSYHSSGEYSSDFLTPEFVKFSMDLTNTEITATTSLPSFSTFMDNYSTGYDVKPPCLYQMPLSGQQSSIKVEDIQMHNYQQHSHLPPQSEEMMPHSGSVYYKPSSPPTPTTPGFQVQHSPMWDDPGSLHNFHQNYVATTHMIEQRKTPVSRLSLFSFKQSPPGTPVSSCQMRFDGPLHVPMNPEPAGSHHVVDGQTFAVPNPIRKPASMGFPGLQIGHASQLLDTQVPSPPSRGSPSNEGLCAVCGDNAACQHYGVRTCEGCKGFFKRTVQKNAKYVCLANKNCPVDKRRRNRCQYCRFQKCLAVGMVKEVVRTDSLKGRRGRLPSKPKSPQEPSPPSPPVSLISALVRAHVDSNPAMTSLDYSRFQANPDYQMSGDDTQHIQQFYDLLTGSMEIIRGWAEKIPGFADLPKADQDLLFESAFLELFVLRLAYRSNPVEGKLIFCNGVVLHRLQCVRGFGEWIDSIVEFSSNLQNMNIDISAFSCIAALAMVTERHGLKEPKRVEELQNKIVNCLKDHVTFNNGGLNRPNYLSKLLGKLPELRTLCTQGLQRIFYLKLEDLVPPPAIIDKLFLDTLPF
How it was run: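 HepG2 / transient MRTU transfection / 24 h compound exposure / RT-PCR + CE fluorescence of reporter mRNA / gain-of-signal vs DMSO.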

[7] = biological target: Hepatocyte nuclear factor 4-alpha (Homo sapiens) (UniProt P41235); experiment: ATG_HNF4a_TRANS: Attagene TRANS-FACTORIAL HepG2 Assay for human Hepatocyte Nuclear Factor 4 alpha (HNF4a) (AID 2282982; active means hit-call score of the fitted dose curve at least 0.9, where 1 is the maximum); settings: HepG2 HNF4a transactivation reporter, mRNA readout
Hepatocyte nuclear factor 4-alpha (Homo sapiens), sequence (P41235 whole entry, looked up, the tested form may be a part): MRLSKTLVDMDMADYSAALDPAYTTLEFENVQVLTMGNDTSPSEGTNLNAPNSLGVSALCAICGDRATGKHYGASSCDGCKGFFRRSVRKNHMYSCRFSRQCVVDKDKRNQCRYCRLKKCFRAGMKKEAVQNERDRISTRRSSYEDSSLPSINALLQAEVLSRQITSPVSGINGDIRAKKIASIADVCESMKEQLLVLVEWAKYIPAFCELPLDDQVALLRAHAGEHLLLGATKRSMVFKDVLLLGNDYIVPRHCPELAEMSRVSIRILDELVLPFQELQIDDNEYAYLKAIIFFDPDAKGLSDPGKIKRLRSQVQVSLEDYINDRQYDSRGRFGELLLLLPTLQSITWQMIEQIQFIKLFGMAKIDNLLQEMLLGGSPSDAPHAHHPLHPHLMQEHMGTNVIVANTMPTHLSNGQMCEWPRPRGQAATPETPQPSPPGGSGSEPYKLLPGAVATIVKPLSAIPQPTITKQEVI
How it was run: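 Gain-of-signal mRNA induction, relative to DMSO vehicle, was read after 24 h compound treatment of HepG2 cells bearing transfected GAL4-UAS reporters. Detection used RT-PCR, 6-FAM primer extension and capillary electrophoresis.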

Measured: AC50

C[As+](C)(C)CC(=O)[O-]
inactive: [1] | [2] | [3]

CCCSP(=S)(OCC)Oc1ccc(Cl)cc1Cl (stereo not given)
not listed: [1] | [7]
inactive: all other assays above

Nc1ncn[nH]1
inactive: [4] | [1] | [2] | [3]

CNC(=O)O/N=C/C(C)(C)S(C)(=O)=O
not listed: [4] | [7]
inactive: all other assays above

O=[N+]([O-])c1c2ccccc2cc2ccccc12
not listed: [1] | [6]
inactive: all other assays above

O=C(NC(=O)c1c(F)cccc1F)Nc1cc(Cl)c(F)c(Cl)c1F
not listed: [2] | [6]
inactive: all other assays above

CCNc1nc(NCC)nc(SC)n1
not listed: [6]
inactive: all other assays above

CC(c1ccc(O)cc1)c1ccc(O)cc1
not listed: [1] | [4]
inactive: all other assays above

CC(C)CP(=S)(S)CC(C)C
not listed: [6]
inactive: all other assays above

COc1ccccc1N
not listed: [2]
inactive: all other assays above

Cc1cc(-c2cc(C)c(N)c(C)c2)cc(C)c1N
not listed: [4] | [7]
inactive: all other assays above

CC[N+](CC)(CC)CC
not listed: [6] | [7]
inactive: all other assays above

CC(=O)CN(CC(C)=O)N=O
not listed: [6]
inactive: all other assays above

O=S(=O)(Oc1ccc(Cl)cc1)c1ccc(Cl)cc1
inactive: [4] | [6] | [1] | [3]

Oc1cccc(-c2ccccc2)c1
inactive: [4] | [6] | [2]
active: [3] 139 µM

CCCCN(CCCCO)N=O
inactive: [4] | [1] | [2] | [3]

C=C(C)C(=O)OCC(CC)CCCC (stereo not given)
not listed: [5]
inactive: all other assays above

C1CN2CCN1CC2
not listed: [4]
inactive: all other assays above

Clc1cccc(Cl)c1
inactive: [2] | [3]

Cc1cccc(N=Nc2ccc(N(C)C)cc2)c1
not listed: [5] | [6]
inactive: all other assays above

c1ccc2c(c1)Oc1ccccc1O2
inactive: [4] | [1] | [2] | [3]

CCCCCCCCCCCCc1cccc(S(=O)(=O)O)c1
inactive: [4] | [6] | [1] | [3]

CCC[N+](CCC)(CCC)CCC
not listed: [6] | [7]
inactive: all other assays above

ClCc1ccccc1Cl
not listed: [4] | [7]
inactive: all other assays above

O=C1c2ccccc2C(=O)C1C(=O)C(c1ccccc1)c1ccc(Cl)cc1 (stereo not given)
active: [6] 4.69 µM
inactive: [7] | [2] | [3]

Cc1cc(Cl)ccc1OCCCC(=O)O
not listed: [7]
inactive: all other assays above

Cc1c([N+](=O)[O-])c(C)c([N+](=O)[O-])c(C(C)(C)C)c1[N+](=O)[O-]
active: [6] 11.3 µM
inactive: [4] | [1] | [2] | [3]

CCCCCCCCCCCCOS(=O)(=O)O
not listed: [4] | [7]
inactive: all other assays above

CCOc1ccc(N)cc1
not listed: [4] | [5]
inactive: all other assays above

O=C(O)c1cc(I)cc(I)c1I
inactive: [5] | [1] | [2] | [3]

COCCl
not listed: [6] | [7]
inactive: all other assays above

CCCCOC(=O)COC(=O)c1ccccc1C(=O)OCCCC
not listed: [1] | [4]
inactive: all other assays above

O=NN1CCOCC1
inactive: [4] | [6] | [1] | [3]

CCOP(=O)(OCC)SCCSCC
not listed: [7]
inactive: all other assays above

Clc1ccc(C(Cl)(Cl)Cl)cn1
not listed: [5]
inactive: all other assays above
